Results reported in PubChem BioAssay AID504444 (National Center for Advancing Translational Sciences (NCATS), 2011).
The campaign covered roughly 360,000 compounds. About 7,500 (2.1%) were called active. Where a call stands in place of a potency, no number is given. Another 20% or so got no clear call; they are omitted. The sample holds actives, similar compounds and a random draw of the others, so the mix is not that of the screen. Calls follow the shape of the dose curve; as a rule, active = well fitted inhibition curve with a large enough effect; inconclusive = small, poorly fitted or top-dose-only effect, or effect the other way; inactive = flat fitted curve, though single readings scatter.

Assay: Nrf2 qHTS screen for inhibitors; also: nearly all actives have a fitted effect of over 60% in size
Settings: A549 ARE-Fluc reporter, luciferase luminescence, 18-24 h; series mostly up to 46 µM
How it was run: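 Cells were seeded and rested 2 h, then exposed to compounds for 18-24 h. CellTiter-Fluor was read first as a viability measure. BugLite was added 15 min before the final luminescent read of ARE-luciferase activity in A549 cells.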
Potency is read from the fitted curve at half-maximal effect.

SMILES | Potency
O=C1CC(c2ccccc2)=NN1c1ccc([N+](=O)[O-])cc1 | inactive
CC1CN(C(=O)N2CCC(C(=O)NCc3cccs3)CC2)c2ccccc2O1 (centres undefined) | inactive
Cc1cccc(NC(=O)c2cccc(C(F)(F)F)c2)c1 | inactive
CCn1cc(C(=O)N2CCN(c3cc(C)ccc3C)CC2)c(=O)c2cc(S(=O)(=O)N(C)C3CCCCC3)ccc21 | 23.1 µM (active)
Cc1cc(C)c(SCCc2ccncc2)c(C)c1 | 16.4 µM (active)
CNC(=O)N1c2ccccc2C=Cc2ccccc21 | inactive
Cc1nc2ccccc2c(-c2ccccc2)c1C(=O)c1ccccc1 | 23.1 µM (active)
Cc1ccc(NC(=O)CCC(=O)N2CCC(c3ccccc3)=N2)cc1S(=O)(=O)N1CCCCC1 | inactive
CCOc1ccc(C(=O)c2cn(Cc3ccccc3OC)c3ccc(F)cc3c2=O)cc1 | inactive
COc1ccccc1CNC(=O)C(Cc1ccccc1)NS(=O)(=O)c1ccc2c(c1)oc(=O)n2C (centres undefined) | inactive
O=C(Nc1ccn(CCCNCc2ccc3[nH]ccc3c2)c(=O)n1)OCc1ccccc1 | inactive
O=C(CN1CCN(c2ccccn2)CC1)Nc1ccc(Br)cc1 | inactive
Cc1ccc2nc(/C(C#N)=C/c3ccccc3F)[nH]c2c1 | inactive
O=C(Nc1cccc(NC(=O)c2ccc(Br)cc2)c1)c1ccccc1 | inactive
Cc1nc2c(-c3ccccc3)c(C)[nH]n2c(=O)c1Cl | 20.6 µM (active)
COc1cc(C(=O)NC2CCN(C)CC2)ccc1Nc1ncc2c(n1)N(C1CCC(O)CC1)CCC(=O)N2C (centres undefined) | inactive
CCOc1ccc(NC(=O)CN2CCN(CC(=O)Nc3ccc(OC)cc3)CC2)cc1 | inactive
CCn1ccnc1CN(C)C(=O)c1cc(COc2ccc(-n3cncn3)cc2)on1 | inactive
Cc1cccc(C(=O)OCC(=O)NC(C)C2CC3CCC2C3)c1O (centres undefined) | inactive
CCOc1cc(N2CCOCC2)c(OCC)cc1NC(=O)COc1cccc2cccnc12 | 20.6 µM (active)
Cc1cccc(-c2nc(SCc3ccc(Br)cc3)n3[nH]c(=O)cc3n2)c1 | inactive
COc1ccc2c(c1)c(N1CCCC1=O)c(C(=O)Nc1ccccc1C(F)(F)F)n2C | inactive
COc1ccc(-c2cc(-c3nc(-c4cc(OC)c(OC)c(OC)c4)no3)[nH]n2)c(OC)c1 | inactive
Cc1ccc2nc(/C(C#N)=C\c3ccc(OC(=O)c4cccs4)cc3)[nH]c2c1 | 4.61 µM (active)
